Experimental data as given in PubChem BioAssay (Tox21).
Records with an inconclusive call do not appear. A call without a number means that no potency is given here. Unmarked numbers belong to inactive results. Calls of active or inactive are those of the source. Calls come from the whole dose curve; as a rule, active = well fitted curve in the direction sought with a large enough effect in the repeat runs; inconclusive = weak or mixed curves; inactive = no such curve, though single readings can be large; an effect the other way counts as inactive or inconclusive.

assay: qHTS RealTime-Glo MT Cell Viability Assay in HepG2 cells - 8 hour (AID 1224873); conditions: RealTime-Glo luminescence; series mostly up to 76.8 µM; note: nearly all actives have a fitted effect of over 55% in size
Method in brief: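 Real-time viability: cells seeded at 600 per well together with NanoLuc and cell-permeant prosubstrate, compounds added after 5 h incubation. Luminescence tracked at 0, 8, 16, 24, 32 and 40 h of exposure.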

SMILES	Potency
C=CC(=O)NCOCC(C)C	inactive
CC(C)C(OC(=O)c1ccccc1)C(C)(C)COC(=O)c1ccccc1 (stereo unspecified)	inactive
C=CCNc1nc(NCC=C)nc(N2CCN(C(c3ccc(F)cc3)c3ccc(F)cc3)CC2)n1	inactive
Fc1ccccc1[C@@H](F)COC1CCC(Nc2ncnc3[nH]ncc23)CC1 (stereo partly specified)	inactive
CC1=CC(O)CC(C)(C)C1 (stereo unspecified)	inactive
O=c1[nH]c2ccc(S(=O)CCN3CCC(Cc4ccc(F)cc4)CC3)cc2o1 (stereo unspecified)	inactive
CCOC(=O)N1CCC(n2c(=O)[nH]c3cc(Cl)ccc32)CC1	inactive
CCCCC(CC)C(=O)OCCOCCOCCOCCOC(=O)C(CC)CCCC (stereo unspecified)	inactive
O=[N+]([O-])c1cccc(S(=O)(=O)NCCNS(=O)(=O)c2cccc([N+](=O)[O-])c2)c1	inactive
CCCCC1C(=O)N(c2ccccc2)N(c2ccc(O)cc2)C1=O (stereo unspecified)	inactive
CC(C)(C)C(=O)O	inactive
C(=C\c1ccccc1)/CN1CCN(C(c2ccccc2)c2ccccc2)CC1	inactive
CC1CC(=O)NN=C1c1ccc(NCC(C)(C)NCC(O)COc2cc(Cl)ccc2C#N)cc1 (stereo unspecified)	inactive
CC(CCc1ccc2c(c1)OCO2)NN (stereo unspecified)	inactive
O=C(N[C@@H](c1ccccc1)[C@@H]1CCCCN1)c1cccc(C(F)(F)F)c1Cl	inactive
CCCCCCCCCOC(C)=O	inactive
O=C(CCC1CCN(Cc2ccccc2)CC1)c1ccc2c(c1)NCCCC2	inactive
CCCCCCOC(=O)C(C)C	inactive

SMILES	Potency
CCCOC(=O)c1ccc(C(=O)OCCC)nc1	inactive
CO/N=C1\CN(c2nc3c(cc2F)c(=O)c(C(=O)O)cn3C2CC2)CC1CN (stereo unspecified)	inactive
CCCCCCCCCCCC[N+](C)(C)CCCS(=O)(=O)[O-]	inactive
C/C=C/C=C/CCCCCCCO	inactive
CCOC(=O)CC(=O)C(=O)OCC	inactive
O=C1NCCN1	inactive
Nc1nccs1	inactive
Cc1ccc(Nc2nccc(N(C)c3ccc4c(C)n(C)nc4c3)n2)cc1S(N)(=O)=O	inactive
O=S1OCCO1	inactive
CC1CC(O)CC(C)(C)C1 (stereo unspecified)	inactive
CC(=O)[C@H]1CC[C@H]2[C@@H]3C[C@H](C)C4=CC(=O)CC[C@]4(C)[C@H]3[C@@H](O)C[C@]12C	inactive
CC(=O)Oc1ccc2c(c1)CC[C@@H]1[C@@H]2CC[C@]2(C)[C@@H](O)CC[C@@H]12	inactive
CNC(=O)N(c1ccccc1)c1ccccc1	inactive
CC(=O)OCC(=O)[C@H]1CC[C@H]2[C@@H]3CCC4=CC(=O)CC[C@]4(C)[C@H]3CC[C@]12C	inactive
CCCCCCCCCCCC[N+](C)(C)CC(=O)[O-]	inactive
CCCC1C(CC)=CC(CC)=CN1c1ccccc1 (stereo unspecified)	inactive
C1COCO1	inactive
O=C(c1ccc(O)cc1)c1ccc(Cl)cc1	inactive

assay: qHTS RealTime-Glo MT Cell Viability Assay in HEK293 cells - 40 hour (AID 1224874); conditions: RealTime-Glo luminescence; max response: active compounds read low; note: nearly all actives have a fitted effect of over 50% in size; note: potency is the fitted concentration of half-maximal effect
Method in brief: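 Tox21 screen in HEK293 using RealTime-Glo MT chemistry, with cells and reagent co-dispensed. Luminescence proportional to viable cell number was captured at intervals during 40 h compound exposure at 37 C.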

SMILES	max response [%]	Potency
C=CC(=O)NCOCC(C)C	-14	–
C=CCNc1nc(NCC=C)nc(N2CCN(C(c3ccc(F)cc3)c3ccc(F)cc3)CC2)n1	-23.1	–
CCCCN(CCCC)C(=S)SSC(=S)N(CCCC)CCCC	–	38.5 µM (active)
Fc1ccccc1[C@@H](F)COC1CCC(Nc2ncnc3[nH]ncc23)CC1 (stereo partly specified)	–	24.5 µM (active)
CC1=CC(O)CC(C)(C)C1 (stereo unspecified)	8.3	–
NC(=O)N(O)[C@@H]1C=C[C@H](Oc2cccc(Oc3ccc(F)cc3)c2)C1	–	19.5 µM (active)
O=[N+]([O-])c1cccc(S(=O)(=O)NCCNS(=O)(=O)c2cccc([N+](=O)[O-])c2)c1	-6.21	–
CC(C)(C)C(=O)O	6.48	–
COc1cc2ncnc(Nc3ccc(F)c(Cl)c3)c2cc1OCCCN1CCOCC1	–	10.7 µM (active)
CC(CCc1ccc2c(c1)OCO2)NN (stereo unspecified)	6.86	–
O=C(N[C@@H](c1ccccc1)[C@@H]1CCCCN1)c1cccc(C(F)(F)F)c1Cl	–	24.5 µM (active)
CCCCCCCCCOC(C)=O	-10.8	–
O=C(CCC1CCN(Cc2ccccc2)CC1)c1ccc2c(c1)NCCCC2	–	9.52 µM (active)
CCCCCCOC(=O)C(C)C	6.06	–
CCCOC(=O)c1ccc(C(=O)OCCC)nc1	7.22	–
CO/N=C1\CN(c2nc3c(cc2F)c(=O)c(C(=O)O)cn3C2CC2)CC1CN (stereo unspecified)	8.45	–
CCCCCCCCCCCC[N+](C)(C)CCCS(=O)(=O)[O-]	-0.977	–
C/C=C/C=C/CCCCCCCO	-18.5	–
CCOC(=O)CC(=O)C(=O)OCC	–	43.6 µM (active)
O=C1NCCN1	4.04	–
Nc1nccs1	-15.6	–
Cc1ccc(Nc2nccc(N(C)c3ccc4c(C)n(C)nc4c3)n2)cc1S(N)(=O)=O	–	1.34 µM (active)
O=S1OCCO1	21	–
CC1CC(O)CC(C)(C)C1 (stereo unspecified)	-3.83	–
CC(=O)Oc1ccc2c(c1)CC[C@@H]1[C@@H]2CC[C@]2(C)[C@@H](O)CC[C@@H]12	–	16.9 µM (active)
CNC(=O)N(c1ccccc1)c1ccccc1	10.9	–
CCCCCCCCCCCC[N+](C)(C)CC(=O)[O-]	-3.41	–
CCCC1C(CC)=CC(CC)=CN1c1ccccc1 (stereo unspecified)	–	13.8 µM (active)
C1COCO1	-1.05	–
O=C(c1ccc(O)cc1)c1ccc(Cl)cc1	–	25.1 µM (active)
